Results taken from PubChem BioAssay AID1159580 (chemical genetic matrix, 2015).
About 2,000 (36%) of roughly 5,500 compounds were called active. Inconclusive results (about 18%) are left out. Cut-off read from the data, not from the text of the source: active = normalized growth mostly below about 0.91 (no sharp cut-off); inconclusive = no clear call, values can overlap the other calls; inactive = mostly above about 0.92. Some of the results follow.

Assay: chemical genetic growth profiling, strain panel (AID 1159580);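 note: tested at 20 µM; growth read once vehicle control cultures reached saturation at 30 °C; 1 = growth at the plate median or of vehicle wells; lower values mean less growth of the strain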
Settings: S. cerevisiae deletion strains, growth OD

Measured: normalized growth

CC(=O)O[C@@H]1CC2C(C)(C)[C@H](O)C[C@H](O)[C@]2(C)C2CC[C@@]3(C)C(=CC(=O)O[C@H]3c3ccoc3)[C@@]21C (stereo not given in full)
inactive: locus YAL021C, strain ccr4, stronger effect = lower value 0.977 | locus YAL026C, strain drs2, stronger effect = lower value 0.988 | locus YAL030W, strain snc1, stronger effect = lower value 1 | locus YBL061C, strain skt5, stronger effect = lower value 1 | locus YBR009C, strain hhf1, stronger effect = lower value 1.02 | locus YBR023C, strain chs3, stronger effect = lower value 0.991 | locus YBR171W, strain sec66, stronger effect = lower value 1.01 | locus YBR231C, strain swc5, stronger effect = lower value 1 | locus YBR279W, strain paf1, stronger effect = lower value 0.979 | locus YCL011C, strain gbp2, stronger effect = lower value 0.969 | locus YCL016C, strain dcc1, stronger effect = lower value 0.973 | locus YCL069W, strain vba3, stronger effect = lower value 0.99 | locus YCR088W, strain abp1, stronger effect = lower value 0.992 | locus YDL005C, strain med2, stronger effect = lower value 0.981 | locus YDL040C, strain nat1, stronger effect = lower value 0.99 | locus YDR001C, strain nth1, stronger effect = lower value 0.979 | locus YDR069C, strain doa4, stronger effect = lower value 0.983 | locus YDR137W, strain rgp1, stronger effect = lower value 0.981 | locus YDR159W, strain sac3, stronger effect = lower value 0.978 | locus YDR195W, strain ref2 0.989 | locus YDR297W, strain sur2, stronger effect = lower value 0.98 | locus YDR334W, strain swr1, stronger effect = lower value 0.977 | locus YDR335W, strain msn5, stronger effect = lower value 0.973 | locus YDR392W, strain spt3, stronger effect = lower value 0.914 | locus YEL003W, strain gim4, stronger effect = lower value 1.01 | locus YEL037C, strain rad23, stronger effect = lower value 0.99 | locus YEL061C, strain CIN8 (second series), stronger effect = lower value 0.995 | locus YER015W, strain faa2, stronger effect = lower value 0.976 | locus YER016W, strain bim1, stronger effect = lower value 1.01 | locus YER111C, strain swi4, stronger effect = lower value 0.978 | locus YER155C, strain BEM2 (second series), stronger effect = lower value 1.04 | locus YFR010W, strain ubp6, stronger effect = lower value 1.02 | locus YGL167C, strain pmr1, stronger effect = lower value 0.991 | locus YGL173C, strain kem1, stronger effect = lower value 1.05 | locus YGL227W, strain vid30, stronger effect = lower value 0.986 | locus YGL240W, strain doc1, stronger effect = lower value 1.03 | locus YGL253W, strain hxk2, stronger effect = lower value 0.941 | locus YHR013C, strain ard1, stronger effect = lower value 0.952 | locus YHR027C, strain rpn1, stronger effect = lower value 0.979 | locus YHR142W, strain chs7, stronger effect = lower value 0.945 | locus YJL092W, strain hpr5, stronger effect = lower value 0.985 | locus YJL095W, strain BCK1 (second series), stronger effect = lower value 0.991 | locus YJL115W, strain asf1, stronger effect = lower value 0.963 | locus YJL129C, strain trk1, stronger effect = lower value 0.994 | locus YJL154C, strain vps35, stronger effect = lower value 0.981 | locus YJL164C, strain tpk1, stronger effect = lower value 0.992 | locus YJL166W, strain qcr8, stronger effect = lower value 1.02 | locus YKL160W, strain elf1, stronger effect = lower value 0.981 | locus YKR026C, strain gcn3, stronger effect = lower value 0.989 | locus YKR091W, strain srl3, stronger effect = lower value 0.976 | locus YLL001W, strain dnm1, stronger effect = lower value 0.998 | locus YLL026W, stronger effect = lower value 0.996 | locus YLL041C, strain sdh2, stronger effect = lower value 0.984 | locus YLR027C, strain aat2, stronger effect = lower value 1.01 | locus YLR221C, strain rsa3, stronger effect = lower value 1.03 | locus YLR258W, strain gsy2, stronger effect = lower value 0.974 | locus YLR262C, strain YPT6 (second series), stronger effect = lower value 0.967 | locus YLR320W, strain mms22, stronger effect = lower value 1.02 | locus YLR342W, strain FKS1, stronger effect = lower value 0.991 | locus YLR357W, strain rsc2, stronger effect = lower value 0.984 | locus YLR370C, strain arc18, stronger effect = lower value 0.983 | locus YLR384C, strain iki3, stronger effect = lower value 0.978 | locus YML120C, strain ndi1, stronger effect = lower value 1.01 | locus YMR058W, strain fet3, stronger effect = lower value 1 | locus YMR125W, strain sto1, stronger effect = lower value 0.991 | locus YMR129W, stronger effect = lower value 0.972 | locus YMR205C, strain PFK2, stronger effect = lower value 1.04 | locus YMR231W, strain pep5, stronger effect = lower value 1 | locus YNL071W, strain lat1, stronger effect = lower value 1 | locus YNL209W, strain ssb2, stronger effect = lower value 0.968 | locus YNL248C, strain rpa49, stronger effect = lower value 0.967 | locus YNL322C, strain KRE1 (second series), stronger effect = lower value 1.01 | locus YNR049C, strain mso1, stronger effect = lower value 0.961 | locus YOR001W, strain rrp6, stronger effect = lower value 1.03 | locus YOR070C, strain gyp1, stronger effect = lower value 0.989 | locus YOR080W, strain dia2, stronger effect = lower value 0.986 | locus YOR083W, strain WHI5, stronger effect = lower value 0.954 | locus YOR106W, strain vam3, stronger effect = lower value 0.946 | locus YOR265W, strain rbl2, stronger effect = lower value 0.991 | locus YOR270C, strain vph1, stronger effect = lower value 0.926 | locus YOR290C, strain snf2, stronger effect = lower value 0.942 | locus YPL051W, strain arl3, stronger effect = lower value 0.994 | locus YPL078C, strain atp4, stronger effect = lower value 0.988 | locus YPL106C, strain sse1, stronger effect = lower value 0.975 | locus YPL240C, strain hsp82, stronger effect = lower value 0.994
